# Screens (PubChem)
# Shown are actives, neighbours in structure and some others; about 2.8% of the full set was active somewhere.
# PglD DTNB = PglD (C. jejuni) enzyme inhibition; purified PglD enzyme, DTNB colorimetric CoA detection; inhibition, % at 12.5 µM; 0.098% of 360,000 active; in the data active = inhibition above about 16%, passing the limit was not always enough
# FGF22 binding = binders of recombinant human FGF22 by thermal shift | SYPRO orange fluorescence; percent of sucrose octasulfate shift, DMSO zero | activity (Tm shift, normalised), % at 9.99 µM | Q9HCT0 | 1.5% of 340,000 active;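 active = mean Tm shift, scaled 0 neutral to 100 positive control, at about 1.3% or above, every replicate too, limit read from the data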
# SIRT5 inh = sirtuin-5 (human) deacylase inhibition; inhibition, % at 15 µM; Purified SirT5, succinyl-peptide AMC, trypsin-coupled fluorescence; 1.1% of 330,000 active; in the data active = inhibition above about 15%
# Target sequence (Q9NXA8 whole entry, looked up): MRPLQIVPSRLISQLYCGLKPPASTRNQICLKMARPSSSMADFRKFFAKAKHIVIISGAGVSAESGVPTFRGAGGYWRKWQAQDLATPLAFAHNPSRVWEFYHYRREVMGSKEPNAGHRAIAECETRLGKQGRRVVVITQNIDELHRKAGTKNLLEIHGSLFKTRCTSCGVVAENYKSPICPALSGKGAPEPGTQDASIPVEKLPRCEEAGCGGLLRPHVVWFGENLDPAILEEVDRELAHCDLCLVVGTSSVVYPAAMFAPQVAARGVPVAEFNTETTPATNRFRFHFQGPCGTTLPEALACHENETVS
# PvdQ acylase = blocks Pseudomonas aeruginosa PvdQ acylase activity; purified PvdQ acylase, fluorescence plate reader; 0.063% of 340,000 active; AID 488965; inhibition, % at 10 µM; in the data active = inhibition above about 30%, passing the limit was not always enough;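 note: 0% = vehicle neutral wells and 100% = reference inhibitor wells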
# dFosB activator = mouse delta FosB homodimer activation; 0.99% of 340,000 active; activation, % at 25 µM; purified delta FosB, TAMRA-CDK5 oligo fluorescence polarization; percent of positive-control signal above neutral wells;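 active = mean activation above about 17%, with every replicate also reaching it, limit read from the data, passing the limit was not always enough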
# CDK5 inh = blocks human CDK5/p35 kinase activity. Q00535+Q15078. Recombinant CDK5/p35, ADP-Glo luminescence, 60 min. inhibition, % at 10 µM. 0.01% of 330,000 active. AID 488839;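 active = highest replicate inhibition of at least 50% and at least 75% of replicates reaching 50%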;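 note: plate controls were DMSO neutral control for no effect and GW8510 at 10 µM for full effect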
# An asterisk follows results filed as active; ? = inconclusive; / = no result shown.
SMILES,PglD DTNB,FGF22 binding,SIRT5 inh,PvdQ acylase,dFosB activator,CDK5 inh
C[C@@H]1CN([C@H](C)CO)C(=O)c2cccc(NC(=O)CCCCCC(=O)Nc3ccccc3N)c2O[C@@H]1CN(C)Cc1ccc(Oc2ccccc2)cc1,/,0,1,/,/,/
CCOC(=O)/C(N=Nc1c(C)n(C)n(-c2ccccc2)c1=O)=C(/O)c1ccccc1,/,43*,0,8,-1,1
CCNC(=O)C[C@@H]1CC[C@@H]2[C@H](COc3ccc(NC(=O)c4ccc(F)cc4)cc3C(=O)N2C)O1,2,0,-1,/,/,/
CSc1ncccc1C(=O)Nc1nc2ccc(Oc3ccccc3)cc2s1,/,43*,-6,-16,?,1
COc1ccc(CNC(=O)COc2ccc(S(=O)(=O)N3CCOCC3)cc2)cc1,2,0,-2,-14,-4,-1
CCOc1ccc2nc3cc(N=Nc4ccc(N)nc4N)ccc3c(N)c2c1,/,/,/,23,?,62*
COc1ccc(OC)c(NC(=O)COC(=O)C2CCCCC2)c1,-2,44*,/,-16,-2,-7
O=C(NC1CCC1)[C@H]1[C@H](CO)[C@H]2Cn3c(ccc(-c4ccncc4)c3=O)[C@@H]1N2CC1CC1,1,0,-4,/,/,/
CC1(c2ccccc2)NC(=O)N(CC(=O)Nc2ccc([N+](=O)[O-])cc2)C1=O (stereo not drawn),5,43*,-2,-5,-13,0
C[C@H](CO)N1C[C@H](C)[C@@H](CN(C)Cc2ccc3c(c2)OCO3)Oc2c(NC(=O)Nc3ccc(C(F)(F)F)cc3)cccc2C1=O,3,0,0,/,/,/
Cc1ccc(NC(=O)CN(C)S(=O)(=O)c2ccc3c(c2)n(C)c(=O)c(=O)n3C)cc1,-5,0,-5,6,13,-1
C[C@@H]1CCCCO[C@H](CN(C)CC2CCCCC2)[C@H](C)CN([C@H](C)CO)C(=O)c2cc(NC(=O)Nc3ccccc3)ccc2O1,-1,0,6,/,/,/
Cc1cnc(C(=O)OCC(=O)c2cc(C)n(C)c2C)cn1,/,43*,-1,-16,0,0
C[C@@H]1CCCCO[C@H](CN(C)Cc2ccc(C(F)(F)F)cc2)[C@H](C)CN([C@@H](C)CO)C(=O)c2cc(NC(=O)c3ccccc3)ccc2O1,-2,0,6,/,/,/
C[C@@H]1CN([C@@H](C)CO)C(=O)c2cc(NS(=O)(=O)c3ccc(Cl)cc3)ccc2O[C@@H](C)CCCCO[C@@H]1CN(C)Cc1ccccc1,1,/,18*,/,/,/
C[C@@H]1CN([C@H](C)CO)C(=O)c2cc(NC(=O)Nc3ccc(C(F)(F)F)cc3)ccc2O[C@@H](C)CCCCO[C@H]1CN(C)C(=O)c1ccccc1,-1,0,3,/,/,/
CO[C@H]1CN(C)C(=O)c2ccc(NS(C)(=O)=O)cc2OC[C@@H](C)N(C(=O)C2CCCCC2)C[C@@H]1C,-2,/,-1,/,/,/
CCC(=O)N[C@H]1CC[C@H](CC(=O)NCc2ccccc2F)O[C@H]1CO,-1,0,1,/,/,/
C[C@H]1CCCCO[C@@H](CN(C)S(=O)(=O)c2ccc(F)cc2)[C@@H](C)CN([C@@H](C)CO)C(=O)c2cc(NS(=O)(=O)c3ccc(F)cc3)ccc2O1,4,0,/,/,/,/
O=C(COC(=O)c1cccnc1Cl)c1ccccc1,1,0,-4,-10,-1,0
CC(C)NC(=O)N(C)C[C@H]1Oc2ncc(C#CC3CC3)cc2C(=O)N([C@@H](C)CO)C[C@H]1C,-2,0,-2,/,/,/
O=C(NCC[C@@H]1CC[C@@H](NS(=O)(=O)c2ccc(Cl)cc2)[C@H](CO)O1)c1ccccc1F,4,0,18*,/,/,/
COc1ccc2nc(NC(=O)c3ccccc3C(=O)O)sc2c1,3,0,0,3,-9,0
N#CC(c1ccc(Cl)nn1)c1ccccc1Cl (stereo not drawn),-2,/,/,108*,3,-2
CN1CCN(C(=S)NC(=O)/C=C/c2ccccc2)CC1,5,/,/,-8,-6,-2
CCOc1ccc(S(=O)(=O)NCCC(=O)OCC(=O)NC(=O)c2cccn2C)cc1,6,44*,/,-10,-8,0
COC(=O)c1c(CC[C@@H](CO)NC(=O)N[C@H](Cn2cc(-c3cncn3C)nn2)C(C)C)oc(C(C)=O)c1C(=O)OC,/,1.6*,2,/,/,/
C[C@@H]1CCCCO[C@@H](CN(C)Cc2ccc(C(F)(F)F)cc2)[C@H](C)CN([C@@H](C)CO)C(=O)c2cc(NS(=O)(=O)c3ccc(F)cc3)ccc2O1,3,0,19*,/,/,/
Cc1ccc(/C=C/C(=O)O)cc1S(=O)(=O)N1CCc2ccccc2C1,/,43*,1,-11,1,-1
CCCCn1c(O)c(N=NC(=O)c2ccncc2)c2cc(Br)ccc21,/,44*,2,-6,-14,0
